Holding throughout (assay): Euclidean distance of Cell Painting phenotypic profile (signed KS, 77 features) to DMSO centroid (dimensionless distance); 5 or 10 uM (library dependent); higher = stronger phenotypic change vs DMSO (phenoactivity)
Holding throughout (conditions): 48 h

One experiment has as its system 786-O. The essentials:
(§1)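 Stained cells were imaged confocally at 20X with 9 fields per well, after 48 h of exposure to library compounds at 10 or 5 uM (set by library; 0.1% DMSO final). The cells were five cancer lines and a healthy fibroblast line. From the images, Harmony extracted 77 features, each expressed as a signed Kolmogorov-Smirnov statistic relative to same-plate vehicle wells. Phenoactivity is measured as Euclidean distance to the median vehicle profile, using plate-position-corrected, correlation-weighted profiles averaged across replicates at the top dose.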

The test system of another experiment is A549. The essentials:
as §1

For another experiment, the system named is FB. The essentials: as §1
Another experiment relates to HEPG2. In short, it runs like this: as §1
The next experiment relates to OVCAR4. In short, it runs like this: as §1
Another experiment relates to DU145. The essentials: as §1

Structures can show the parent of a compound that is named as a salt.

As for `CC12CCC(CC1)C(C)(C)O2` [Eucalyptol], the Euclidean distance was found to be 0.884 in the experiment on 786-O; 0.614 with A549; 0.855 in the experiment on FB; 0.869 in the experiment on HEPG2; 0.746 with OVCAR4.

Regarding `CC1=C(C(=O)O)N2C(=O)[C@@H](NC(=O)[C@H](N)c3ccccc3)[C@H]2SC1` [Cephalexin], the Euclidean distance amounted to 1.16 in the experiment on 786-O; 1.01 in the experiment with A549; 1.05 in the experiment on FB; 0.939 with HEPG2; 1.1 in the experiment on OVCAR4.

As to `C[C@@H]1CCC[C@H](C)N1NC(=O)c1ccc(Cl)c(S(N)(=O)=O)c1` [Clopamide], the Euclidean distance in the experiment with 786-O is 1.15; in the experiment with A549, 1.14; with FB it was 0.969; with HEPG2 it was 0.528; with OVCAR4, 1.14.

As to `CC(C)(C)c1ccc(C(=O)CCCN2CCC(OC(c3ccccc3)c3ccccc3)CC2)cc1` [Ebastine], the Euclidean distance turned out to be 1.64 in the experiment with 786-O; 1.24 in the experiment with A549; 1.83 in the experiment on FB; 0.905 in the experiment on HEPG2; 1.22 in the experiment on OVCAR4.

Take `CCOC(=O)[N-]c1c[n+](N2CCOCC2)no1` [Molsidomine]: the Euclidean distance stood at 0.969 with 786-O; 1.06 with A549; 0.842 with FB; 0.73 in the experiment on HEPG2; 1.63 with OVCAR4.

As for `CCCNC(=O)Nc1ccc(Oc2ncnc3cc(OC)c(OC)cc23)cc1Cl`, the Euclidean distance is 0.633 with 786-O; 0.789 in the experiment with A549; 0.916 in the experiment with DU145; 2.36 in the experiment on FB; 1.05 in the experiment on OVCAR4.

On to `S=C(N/N=C1/CCCc2cccnc21)N1CCN(c2ccccn2)CC1`, for which the Euclidean distance in the experiment with 786-O came out at 3.03; with A549, 3.6; in the experiment on FB, 3.2; in the experiment with HEPG2 it was 2.23; with OVCAR4, 1.11.

Take `COc1ccc([C@@H]2Sc3ccccc3N(CCN(C)C)C(=O)[C@@H]2OC(C)=O)cc1` [Diltiazem HCl]: the Euclidean distance with 786-O came out at 0.663; in the experiment with A549, 1.04; with FB, 0.788; in the experiment with HEPG2 it was 0.773; in the experiment on OVCAR4, 0.53.

Regarding `CO[C@@]12[C@H](COC(N)=O)C3=C(C(=O)C(C)=C(N)C3=O)N1C[C@@H]1N[C@@H]12` [Mitomycin C], the Euclidean distance in the experiment with 786-O worked out at 3.14; in the experiment with A549, 3.37; in the experiment with FB, 3.89; in the experiment on HEPG2, 3.46; in the experiment on OVCAR4, 3.61.

In the case of `C[C@@H](O)[C@H]1C(=O)N2C(C(=O)O)=C(S[C@@H]3CN[C@H](C(=O)Nc4cccc(C(=O)O)c4)C3)[C@H](C)[C@H]12` [Ertapenem sodium], the Euclidean distance in the experiment on 786-O was found to be 0.672; in the experiment with A549, 0.953; with FB, 0.956; in the experiment with HEPG2, 0.854; in the experiment with OVCAR4 it was 0.913.

Turning to `CC1(C)S[C@@H]2[C@H](NC(=O)C(C(=O)O)c3ccccc3)C(=O)N2[C@H]1C(=O)O` (stereo not given in full) [Carbenicillin disodium], the Euclidean distance in the experiment with 786-O turned out to be 1.39; in the experiment with A549 it was 1.07; in the experiment with FB it was 0.969; in the experiment with HEPG2, 0.836; in the experiment on OVCAR4, 1.76.

On to `O=C(NCCN1CCOCC1)c1ccc(Cl)cc1`, for which the Euclidean distance is 1.01 with 786-O; 1.34 with A549; 0.812 in the experiment with FB; 0.538 in the experiment with HEPG2; 1.07 with OVCAR4.

For `Cc1c(C)c2c(c(C)c1O)CC[C@@](C)(CCC[C@H](C)CCC[C@H](C)CCCC(C)C)O2` [Vitamin E], the Euclidean distance turned out to be 0.972 in the experiment with 786-O; 1.04 in the experiment with A549; 0.892 with FB; 0.644 with HEPG2; 1.43 in the experiment on OVCAR4.

For the compound `Nc1nc(N)nc(-c2cc(Cl)ccc2Cl)n1` [Irsogladine], the Euclidean distance with 786-O is 1.09; with A549 it was 1.05; with FB it was 0.809; in the experiment with HEPG2, 0.613; in the experiment on OVCAR4, 1.41.

With `COc1c(O)cc2c(c1O)[C@@H]1O[C@H](CO)[C@@H](O)[C@H](O)[C@H]1OC2=O` [Bergenin], the Euclidean distance in the experiment on 786-O came out at 1.22; in the experiment on A549, 0.742; with FB, 0.906; with HEPG2, 0.765; in the experiment with OVCAR4 it was 2.16.

Regarding `CN(C(=O)c1ccc(F)cc1C(F)(F)F)C1CCN(c2nnc(-c3ccnn3C)c3ccccc23)CC1`, the Euclidean distance in the experiment with 786-O turned out to be 1.45; in the experiment with A549, 0.959; in the experiment with FB, 1.03; with HEPG2, 1; in the experiment with OVCAR4, 1.53.

For the compound `CCCCCCCCCC(=O)N[C@@H](Cc1c[nH]c2ccccc12)C(=O)N[C@H](CC(N)=O)C(=O)N[C@@H](CC(=O)O)C(=O)N[C@@H]1C(=O)NCC(=O)N[C@@H](CCCN)C(=O)N[C@@H](CC(=O)O)C(=O)N[C@H](C)C(=O)N[C@@H](CC(=O)O)C(=O)NCC(=O)N[C@H](CO)C(=O)N[C@@H]([C@H](C)CC(=O)O)C(=O)N[C@@H](CC(=O)c2ccccc2N)C(=O)O[C@@H]1C` [Daptomycin], the Euclidean distance in the experiment on 786-O was found to be 1.06; with A549, 0.544; in the experiment with FB, 0.795; in the experiment on HEPG2, 0.461; in the experiment with OVCAR4 it was 1.14.

As to `CC(C)C(=O)Nc1ccc([N+](=O)[O-])c(C(F)(F)F)c1` [Flutamide], the Euclidean distance in the experiment on 786-O stood at 0.873; in the experiment with A549, 0.771; in the experiment on FB, 1.09; with HEPG2, 0.723; in the experiment on OVCAR4, 1.99.

As for `CCC(NC(C)C)C(O)c1ccc(O)c(O)c1` (stereo not given) [Isoetharine Mesylate], the Euclidean distance in the experiment with 786-O is 0.478; in the experiment with A549, 0.789; with FB, 1.18; in the experiment on HEPG2, 0.832; in the experiment with OVCAR4, 1.01.

Take `CN[C@@H]1CCc2[nH]c3ccc(C(N)=O)cc3c2C1` [Frovatriptan Succinate]: the Euclidean distance was 1.33 with 786-O; 0.718 in the experiment on A549; 0.896 in the experiment on FB; 0.505 with HEPG2; 1.29 with OVCAR4.

As to `COc1ccc(CN(CCN(C)C)c2ccccn2)cc1` [Pyrilamine Maleate], the Euclidean distance came to 0.832 in the experiment on 786-O; 0.864 in the experiment on A549; 1.11 with FB; 0.605 with HEPG2; 1.5 in the experiment with OVCAR4.

Take `Nc1[nH]cnc2ncnc1-2` [Adenine HCl]: the Euclidean distance with 786-O was 1.09; in the experiment on A549, 0.466; in the experiment with FB it was 1.18; in the experiment with HEPG2 it was 0.46; in the experiment on OVCAR4 it was 1.59.

Take `C=C(C)[C@@H]1CC=C(CO)CC1` [Perillyl alcohol]: the Euclidean distance amounted to 0.887 in the experiment with 786-O; 0.815 with A549; 0.953 with FB; 1.09 with HEPG2; 1.74 in the experiment with OVCAR4.

As to `CN(CCOc1ccc(NS(C)(=O)=O)cc1)CCc1ccc(NS(C)(=O)=O)cc1` [Dofetilide], the Euclidean distance worked out at 0.968 in the experiment on 786-O; 1.19 with A549; 1.24 in the experiment on FB; 0.609 in the experiment with HEPG2; 1.02 in the experiment with OVCAR4.

On to `O=C(c1ccccc1)c1ccc2n1CCC2C(=O)O` (stereo not given) [Ketorolac tromethamine salt], for which the Euclidean distance in the experiment with 786-O turned out to be 0.861; with A549, 0.868; in the experiment with FB, 0.834; with HEPG2, 0.47; in the experiment with OVCAR4 it was 0.82.

For `CN1CCc2nc(C(=O)N[C@@H]3C[C@@H](C(=O)N(C)C)CC[C@@H]3NC(=O)C(=O)Nc3ccc(Cl)cn3)sc2C1` [Edoxaban], the Euclidean distance was found to be 1.02 in the experiment on 786-O; 0.603 with A549; 0.835 in the experiment with FB; 0.275 in the experiment with HEPG2; 0.602 with OVCAR4.

For the origin of these results see the supplement of paper PMC10127200.
